# Source: ChEMBL document CHEMBL4513216, “Probing the Open Global Health Chemical Diversity Library for Multistage-Active Starting Points for Next-Generation Antimalarials” (ACS Infect Dis, 2020)
# Hit rate of the full screen: of about 69,000 compounds, about 8,600 (12%) showed an effect of 50% or more. For the sample, strong results were picked, then their nearest neighbours and some compounds at random.
# Test system: Plasmodium berghei
# Assay: Screen against P. berghei liver stage (PbLuc), transformed with Luciferase, at 10uM
# Assay type: functional, HepG2
# Conditions: tested at 10 uM
row,Compound,INHIBITION [%]
1,CCn1nc2c(cc1=O)CN(Cc1nc(N)c3ccccc3n1)CC2,15.8
2,O=C(NCC(O)COc1ccc(C(F)(F)F)cc1)Nc1nncs1 (stereo not given),14.8
3,NC(=O)c1cccc(OCC(=O)N2CCCC(n3cccn3)C2)c1 (stereo not given),57.5
4,CCS(=O)(=O)N1C[C@@H]2CN(Cc3ccco3)CCO[C@@H]2C1,-39.2
5,CCOC(=O)N1CCN(C(=O)c2snnc2-c2ccccc2)CC1,-7.27
6,O=C(NCC1CC1)[C@@H]1CCO[C@@H]2CCN(Cc3ccsc3)C[C@H]21,-9.71
7,CC(C)CC(=O)NS(=O)(=O)c1ccc(C#N)cc1C(F)(F)F,2.3
8,O=C(NCC(O)c1ccccc1)Nc1cccs1 (stereo not given),-39.3
9,O=C(c1cnco1)N1CCC(Cc2cccc3ncccc23)CC1,44.9
10,CCCc1nc(CNc2ccc(F)c(F)c2)no1,-9.51
11,CCOC(=O)N1CCC(NCC2CCN(c3cnn(C)c(=O)c3)C2)CC1 (stereo not given),26.6
12,Cc1ccc(CC(=O)N2CCCC(c3ccn[nH]3)C2)cn1 (stereo not given),22.965
13,Cc1nn(C)c2c(NCc3ccccc3F)nc(C3CC3)nc12,75.1
14,CCN(CC)c1nc(Nc2cccc(C(=O)O)c2)nc2ccccc12,5.18
15,Cn1cnnc1C1CCCN(C(=O)c2cc3ccccc3[nH]2)C1 (stereo not given),-8.11
16,Cc1ccc(S(=O)(=O)N2Cc3c(CN(C)C)nn(C)c3C2)cc1,0.542
17,O=C(NCC1(C(=O)O)CCC1)c1nnn(-c2ccc(F)cc2)c1C1CC1,20
18,Cc1nc(N)cc(C2CN(C(=O)c3cscn3)CCO2)n1 (stereo not given),35
19,CCCNC(=O)Cn1cc(OC)c(=O)cc1CSc1nc(C)cc(C)n1,-3.83
20,COc1ccccc1-n1cc(C(=O)NCCn2nc(C)nc2C)cn1,32.8
21,FC(F)(F)c1ccc2nc([C@H]3CCN(C4CCC4)C3)[nH]c2c1,39.2
22,COc1cccc(OCC2CCCN(Cc3ccncc3)C2)c1 (stereo not given),1.74
23,CCn1cnnc1C1CCN(C(=O)c2ccc3ccccc3n2)CC1,26.4
24,CCOc1ccc(C#N)cc1NC(=O)N1CCC(n2cncn2)CC1,-31.4
25,CCCS(=O)(=O)N1CCC2(CC1)CN(C(=O)N(C)C)c1ccccc12,10.7
26,CC(C)C(=O)N1CC[C@H]2N(C)CC[C@@]2(C(=O)Nc2ccccc2)CC1,44.8
27,O=C(Cc1csc(-c2ccco2)n1)N1CCSCC1,-5.25
28,CCC1CN(C(=O)c2ccc(O)cn2)CCC(=O)N1Cc1ccccc1 (stereo not given),66.8

row,Compound,INHIBITION [%]
1,COc1ccc2c(c1)C(C(=O)NCCN1CCNC1=O)CC(=O)N2 (stereo not given),5.36
2,O=S(=O)(c1ccccc1F)N1CCC(Oc2cccnn2)CC1,43.3
3,c1cc(N2CCC(CN3CCOCC3)CC2)c2sccc2n1,73.8
4,Cc1cccc2c1nc1n2[C@@H](CNC(=O)C2CCOCC2)COC1,43.4
5,O=C(Nc1cccc(Cn2cccn2)c1)N1CCCC(N2CCCC2)C1 (stereo not given),16.2
6,Cc1noc(C)c1-c1nc(C2CCCN(C(=O)CN)C2)ccc1CO (stereo not given),37.1
7,Cc1cc(C(=O)N2CC[C@H]3[C@@H]2CCC(=O)N3c2ccccc2)no1,53.9
8,Cc1cnc(N2CCN3C[C@H](OCc4cccc(C)n4)C[C@H]3C2)nc1,42.3
9,O=C(N[C@@H]1CN[C@H]2CCCO[C@H]21)c1cnccn1,52
10,CCC(N)c1ccccc1OCC(=O)N1CCCC1 (stereo not given),-42.3
11,COCCn1cc(CC(=O)Nc2c(C)nn(C)c2C)c2ccccc21,37.8
12,Cc1cc(C)n(C2CCCN(C(=O)Cc3ccc(C#N)cc3)C2)n1 (stereo not given),29.7
13,CC(=O)N1CCCC1c1cccc(Cc2ccccc2Cl)n1 (stereo not given),38.2
14,COCc1nc(C(=O)N2CCCC2c2cc(C)on2)cs1 (stereo not given),0.914
15,O=C(C1SCCc2sccc21)N1CCCCC1 (stereo not given),62
16,Cc1nn(C)c(C)c1CCC(=O)N1CCCC(n2cccn2)C1 (stereo not given),16.9
17,O=C(CN1C(=O)CCC1=O)N1CCOC2(CCOCC2)C1,32.4
18,O=C1CSC(c2ccc(O)c(Cl)c2)c2c(n(C3CCOCC3)[nH]c2=O)N1 (stereo not given),15
19,CC(C)c1cc(N2CCC(NS(C)(=O)=O)CC2)n2nccc2n1,61.2
20,CN(CCC#N)C(=O)CN(C1CC1)C1CCc2ccccc21 (stereo not given),-4.15
21,Cc1ccccc1CC1(CO)CCCN(c2ncccc2C#N)C1 (stereo not given),56.8
22,Cc1nnc(CN2CCCC2c2c(C)nn(C)c2Cl)o1 (stereo not given),16.9
23,CN1CCCC(c2cccc(-c3cccc(Cl)c3)n2)C1 (stereo not given),64.7
24,Cc1noc(C)c1CCc1nc(C2CCOC2)no1 (stereo not given),-94.3
25,O=C(Nc1ccccc1)N1CCn2c(nnc2C2CCNCC2)C1,11.8
26,CN(C)C1CCCN(C(=O)CCc2csc(N)n2)CC1 (stereo not given),33.9
27,CCOCC(=O)Nc1ncn(Cc2cccc(Br)c2)n1,61.8
